# Source: PubChem BioAssay (NCI)
# Values joined by “and” are separate entries in the source; they are usually repeats but may differ in a detail not shown here. Identical values can stand only once. Compounds without any hit were thinned out: in the full panel of roughly 79,000, 15% have a hit. A number with no mark means an inactive call. Active and inactive are the calls of the source. No stated cut-off is given here; in the data, active means growth inhibition above about 70%; inactive means the rest.
# Assays:
# [1] = NCI Yeast Anticancer Drug Screen. Data for the rad50 strain (AID 155);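 further: 0% = growth of vehicle-only cultures of the same strain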; settings: S. cerevisiae rad50 strain growth inhibition, active compounds read high; at 50.0 µM unless noted
# Summary of the method: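 Genetically altered yeast (DNA repair pathway); compound treatment; growth inhibition vs vehicle ctrl.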
# [2] = NCI Yeast Anticancer Drug Screen. Data for the mec2-1 strain (AID 157); settings: S. cerevisiae mec2-1 strain, active compounds read high; at 50.0 µM unless noted
# Summary of the method: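 Vehicle-treated cultures served as reference for growth inhibition of compound-exposed mec2-1 yeast.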
# [3] = NCI Yeast Anticancer Drug Screen. Data for the sgs1 mgt1 strain (AID 161);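 further: 0% = growth of cultures given vehicle only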; settings: S. cerevisiae sgs1 mgt1 strain, active compounds read high; at 50.0 µM unless noted
# Summary of the method: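 Inhibition of yeast growth, normalised to vehicle-treated controls, is reported for a strain bearing genetic alterations in DNA damage repair.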
# [4] = NCI Yeast Anticancer Drug Screen. Data for the cln2 rad14 strain (AID 165);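 further: 0% = growth equal to vehicle treated cultures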; settings: S. cerevisiae cln2 rad14 strain, active compounds read high; at 50.0 µM unless noted
# Summary of the method: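 Each compound was tested on cln2 rad14 yeast. Inhibition of growth was calculated against vehicle-exposed controls.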
# [5] = NCI Yeast Anticancer Drug Screen. Data for the bub3 strain (AID 167); settings: S. cerevisiae bub3 mutant strain, active compounds read high; at 50.0 µM unless noted
# Summary of the method: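 Yeast carrying a defined mutation is treated with each compound, and growth is compared with that of vehicle-exposed cells to give inhibition.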
# [6] = NCI Yeast Anticancer Drug Screen. Data for the mlh1 rad18 strain (AID 175); settings: S. cerevisiae mlh1 rad18 strain growth inhibition, active compounds read high; at 50.0 µM unless noted
# Summary of the method: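 Vehicle-treated cultures served as the reference for growth inhibition in a yeast strain carrying DNA damage repair alterations exposed to each compound.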
Compound,growth inhibition [1],growth inhibition [2],growth inhibition [3],growth inhibition [4],growth inhibition [5],growth inhibition [6]
CC(=O)c1cc2c(cc1O)oc1c(C)ccc(C)c12,20.8%,-3.4%,5.55%,18.2%,-29.7%,-13.8%
CSc1cc(Cl)c(C(=O)Nc2ccccc2)cc1S(=O)(=O)n1cc[nH]c1=O,0.2%,-10.6%,-6.35%,-8.95%,-1.35%,8.05%
O=C(O)CNOCN1C(=O)c2ccccc2C1=O,11.6%,-1.25%,13.3%,-21.6%,-16%,14.4%
CC(=O)C[N+](C)(C)C,-12.9%,-17.1%,-14.8%,-7.45%,-20.8%,12.7%
CS(=O)(=O)Nc1c(-c2ccccc2)oc2ccccc2c1=O,-12.1%,-0.8%,-6.5%,-33.6%,11.3%,-3.85%
COc1ccc(-c2nc(N)c3ncn(C4OC(CO)C(O)C4O)c3n2)cc1 (stereo not drawn),-13.2%,-23.9%,-7.15%,-12.2%,-27.1%,15.4%
Oc1ccc(Br)cc1/C=N/c1nc2ccccc2s1.Oc1ccc(Br)cc1/C=N/c1nc2ccccc2s1.[Cu],38%,40.9%,0.05%,15.3%,-0.25%,43.5%
COc1ccc(-c2cc(=O)c3c(O)c(O)c(OC)cc3o2)cc1O,-5.15%,-28.6%,-55.9%,-8.4%,-2.6%,-18.3%
COc1ccc2c(c1)[n+](=O)c(C(=O)C/C(=N/NC(=O)c1ccccc1O)C(=O)Nc1ccc(Cl)c(C(F)(F)F)c1)c(C)n2[O-],25.1%,9.4%,14.5%,8.75%,34.2%,1.35%
NNC(=O)Cc1ccc(Cl)c2ccccc12,5.8%,-17.9%,3.6%,-75.9%,-5.2%,8.85%
COc1ccc2c3c([nH]c2c1N)C(C)NCC3 (stereo not drawn),-11.4%,-18.9%,4.2%,13.3%,-18.3%,0.4%
Cc1ccc(NC(=O)N(C)C)c(C)c1,-36.7%,-37%,-4.9%,12%,16.4%,-9.75%
CCCc1[nH]n(-c2ccccc2)c(=O)c1N=Nc1cccc(C(F)(F)F)c1,-10.7%,-1.1%,-7.3%,-12.8%,-5%,-7.95%
NC(CCn1cnc2c(=O)[nH]cnc21)C(=O)O (stereo not drawn),4.1%,10.3%,6.7%,-31.6%,-12.8%,-11.7%
O=C1CSC(c2c[nH]c3ccccc23)N1c1ccc(Cl)cc1 (stereo not drawn),-33.9%,-25.5%,-46.2%,-3.55%,-28.9%,-30.4%
O=C(O)CCNC(=O)CNC(=O)OCc1ccccc1,3.9%,10.6%,-2.85%,5.55%,-0.25%,-9.65%
Cc1ccc(NC(=O)CCS)cc1,-1.75%,-25.9%,9.5%,2.1%,-13.2%,15.9%
NC(=O)c1ccccc1NC(=O)C(=O)C(C(=O)c1ccc(Cl)c(Cl)c1)C1OC(=O)c2ccccc21 (stereo not drawn),53.2%,46.9%,32.9%,67.5%,57.9%,44.6%
O=c1c(O)c(-c2cc(O)c(O)c(O)c2)oc2cc(O)cc(O)c12,13.7%,-21.1%,7.55%,1.1%,14.5%,-8.55%

Compound,growth inhibition [1],growth inhibition [2],growth inhibition [3],growth inhibition [4],growth inhibition [5],growth inhibition [6]
CCCCCC#CC[C@@H](O)[C@@H](O)COCc1ccccc1,17.4%,8.6%,32.2%,29.2%,-20.8%,9.9%
CCCCCCCCCCCC(O)C(C)(C)C (stereo not drawn),23.7%,10.1%,-12.6%,-39.2%,11.9%,10.3%
O=C(Nc1ccc(Nc2ccc3c(c2)C(=O)c2ccccc2C3=O)c2c1C(=O)c1ccccc1C2=O)c1ccccc1,-35.7%,-15.2%,-15.3%,-36.7%,-15.2%,-25.6%
O=C1OC(C(O)C(O)CO)C(O)=C1O (stereo not drawn),16.8% and 0.95%,3.7% and 13.8%,-11.3% and -13.8%,4.25% and -8.15%,2.75% and -8.6%,19.7% and 6.2%
CCC(=O)C1(C)OC1C(C)CC(C)C1OC(=O)CC2(O)CC=C(C)C(O2)/C(C)=C/CCCC(OC2CC(OC(N)=O)C(O)C(C)O2)/C=C/C(C)C(O)C1C (stereo not drawn),78% (active),83.5% (active),82.5% (active),84.5% (active),85.2% (active),83.2% (active)
COc1ccc2c(c1)[n+](=O)c(C(=O)C/C(=N\NC(=O)C[N+](C)(C)C)C(=O)Nc1cc(Cl)ccc1Cl)c(C)n2O,-27.9%,-12.7%,-43.6%,9.3%,-23.1%,-23.4%
CC(C)C(=O)OC1(CC2CCCCN2C)CCCCC1 (stereo not drawn),-3.2%,13.7%,3.95%,-5.8%,5.3%,6.85%
N#CC(c1ccccc1)c1ccc(C(c2ccccc2)(c2ccccc2)C(C#N)c2ccccc2)cc1 (stereo not drawn),17.4%,8.55%,13.9%,19.3%,-4.8%,5.1%
CC1=CC(C)(C)[C@H]2O[C@@]3(O)C[C@]4(C)[C@H]5C[C@@](C(C)C)(O[C@H]4c4ccoc4)O[C@H]4[C@]5(C3)O[C@@]1(O)[C@]24O,5.2%,0.45%,-11.9%,-14.8%,-13.4%,-3.5%
O=C1CSC(c2ccc([N+](=O)[O-])cc2)N1c1ccc(-n2c(-c3ccccc3)nc3ccccc3c2=O)cc1 (stereo not drawn),2.5%,-10.2%,15.2%,-10.5%,30%,13.2%
ONC(CC(O)(NO)NO)c1ccccc1 (stereo not drawn),-32.7%,-32%,-20.6%,12.6%,-28.1%,-25.9%
CC(C)=Nn1cnc2c1NC(C)(C)N=C2C(N)=O,-18.8%,-17.2%,-12.2%,7.85%,14.8%,-15.6%
O=C(CCN1C(=O)c2ccccc2C1=O)Nc1c(I)cc(I)c(C(=O)O)c1I,-4.6%,-11.7%,-20.6%,-20.2%,8.65%,6.8%
COc1cc(Nc2cnc3cc(C(F)(F)F)ccc3n2)cc(OC)c1OC,16.9%,0.95%,21.9%,12.2%,-14.1%,-1.55%
Cc1cccc(C(C)C)c1N1C(=O)C(=O)C(c2nc3ccccc3o2)C(=O)C1=O,-5.85%,2.15%,16.1%,39.1%,16.5%,31.2%
c1cc(-c2cnc(-c3ccc4c(c3)CCCO4)o2)ccn1,40.5%,29.9%,31.6%,17.9%,46.5%,44.1%
O=C1CCCCC(=O)NCCCCCCN1,-7.95%,-2.65%,-18.4%,-21.4%,-12.4%,1.85%
O=CC(=O)O,28.1%,-19.6%,15.7%,13.7%,26.6%,25.7%
CCCCOc1c(Cl)c(Cl)cc(Cl)c1Cl,-10.1%,-15.8%,-3.5%,2.2%,2.05%,-17.1%
